Test systems include SK-MEL-2 melanoma; EKVX NSCLC; SN12C renal; UO-31 renal; TK-10 renal; ACHN renal; CCRF-CEM leukemia; MOLT-4 leukemia; SR leukemia; A498 renal.
What all share (experiment): NCI-60 one-dose screen, 48 h (100 = growth as untreated, 0 = no growth, -100 = all killed)
Holding throughout (conditions): 10 µM unless noted

This note sets out measurements from PubChem BioAssay (NCI).

Compounds without any hit were thinned out: in the full panel of roughly 83,000, 20% have a hit.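 Method: cells in 96-well plates; compound added at one concentration; 48 h incubation; percent growth measured; values under 10 scored active.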 A number with no mark means an inactive call. Calls of active or inactive are those of the source.

Regarding `O=C1Nc2ccc(Cl)cc2/C1=N/c1nc(-c2ccc(Cl)cc2)cs1`, the growth in the assay on SK-MEL-2 melanoma is -2.56% (active); in the assay on EKVX NSCLC it was 25.6%; in the assay with SN12C renal it was 17.3%; in the assay with UO-31 renal it was 24.6%; with TK-10 renal, -15.5% (active); in the assay on ACHN renal, 11.9%. The figures for the growth in the assay with CCRF-CEM leukemia, with MOLT-4 leukemia and with SR leukemia were 8.26% (active), 2.22% (active) and 3.05% (active), respectively.

For `Cc1cccc(C)c1Nc1nnc(-c2ccc(F)cc2)o1`, the growth is 105% in the assay with SK-MEL-2 melanoma; 104% with EKVX NSCLC; 105% in the assay on SN12C renal; 105% with TK-10 renal; 100% in the assay with ACHN renal; 103% in the assay with A498 renal. The growth was 100% in the assay with CCRF-CEM leukemia, 110% with MOLT-4 leukemia and 119% with SR leukemia.

As for `CC[C@H](Nc1ncnc2nc[nH]c12)c1nc2cccc(CC(=O)c3ccc(C(=O)NO)cc3)c2c(=O)n1-c1ccccc1`, the growth is 77.5% in the assay with SK-MEL-2 melanoma; 90.6% with EKVX NSCLC; 84% in the assay with SN12C renal; 88.1% with TK-10 renal; 102% in the assay on ACHN renal; 74% in the assay with A498 renal. Also, the figures for the growth in the assay on CCRF-CEM leukemia, in the assay on MOLT-4 leukemia and with SR leukemia were 90.1%, 66.8% and 67.6%, respectively.

For the molecule `c1ccc(-c2n(Cc3ccc4ccccc4n3)cc[n+]2Cc2ccc3ccccc3n2)cc1`, the growth is -5.81% (active) with SK-MEL-2 melanoma; 70.2% in the assay on EKVX NSCLC; 22.1% with SN12C renal; 58.7% in the assay with TK-10 renal; 96.8% with ACHN renal; 56.1% with A498 renal. The growth in the assay on CCRF-CEM leukemia is 28.4%; in the assay on MOLT-4 leukemia it was 37.9%.

As for `O=C1CCC23OC(c4ccccc4N12)C(O)C(O)C3O` (configuration not stated), the growth in the assay on SK-MEL-2 melanoma was 94.7%; with EKVX NSCLC, 107%; in the assay with SN12C renal, 103%; in the assay on TK-10 renal it was 89.1%; with ACHN renal, 109%; with A498 renal, 104%. In addition, the growth with CCRF-CEM leukemia was 101%; in the assay with MOLT-4 leukemia it was 98.3%; in the assay on SR leukemia it was 112%.

For the molecule `NC(=N\N=C\c1ccccc1O)/C(N)=N/N=C/c1ccccc1O`, the growth in the assay with SK-MEL-2 melanoma was 94.8%; with EKVX NSCLC it was 88.5%; in the assay with SN12C renal, 90.8%; in the assay on TK-10 renal it was 92.5%; in the assay with ACHN renal it was 74.9%; with A498 renal, 79%. Besides, the growth in the assay with CCRF-CEM leukemia was 80.1%; with MOLT-4 leukemia, 68.3%.

With `CNc1cccc2c1C(=O)c1cccc(N)c1C2=O`, the growth with SK-MEL-2 melanoma was 63.7%; in the assay with EKVX NSCLC, 37.9%; in the assay with SN12C renal, 91%; in the assay with TK-10 renal it was 25.8%; with ACHN renal, 72.2%; in the assay with A498 renal, 65%. The growth in the assay on CCRF-CEM leukemia was 20.5%; with MOLT-4 leukemia, 29.4%; in the assay on SR leukemia it was 9.01% (active).

As to `NS(=O)(=O)c1ccc(N2Cc3cc(Cl)ccc3OC3=C2C(=O)N(CC2CCCCC2)C3=O)cc1`, the growth with SK-MEL-2 melanoma is -72.3% (active); in the assay on EKVX NSCLC it was -65.1% (active); in the assay with SN12C renal it was -65.3% (active); in the assay on TK-10 renal, -96.7% (active); in the assay with ACHN renal it was -100% (active); with CCRF-CEM leukemia, -38.8% (active). The growth with MOLT-4 leukemia was -34.9% (active); with SR leukemia, -43.4% (active).

Regarding `Cc1cc(Cl)cc(CN(Cc2ccccc2)Cc2c(O)ccc3ccccc23)c1O`, the growth was 91% with SK-MEL-2 melanoma; 99% in the assay with EKVX NSCLC; 83.5% with SN12C renal; 110% in the assay with TK-10 renal; 102% with ACHN renal; 76.6% in the assay on A498 renal. The growth is 99.2% with CCRF-CEM leukemia, 104% in the assay with MOLT-4 leukemia and 92.9% in the assay on SR leukemia.

Consider `COc1ccc(C(=S)c2cc(OC)c(OC)c(OC)c2)cc1OC(=O)CCl`, for which the growth in the assay on SK-MEL-2 melanoma is 41.9%; in the assay with EKVX NSCLC it was 71.8%; in the assay on SN12C renal, 34.6%; with TK-10 renal it was 65.2%; with ACHN renal it was 41.9%; in the assay with A498 renal, 16%. Moreover, the figures for the growth with CCRF-CEM leukemia, with MOLT-4 leukemia and with SR leukemia were 14.3%, 15.3% and 11%, respectively.

`COc1ccc2nc(-c3ccc(Cl)cc3)cc(-c3nnc(SCC(=O)Nc4ccc(/C(C)=N\O)cc4)o3)c2c1`: the growth in the assay with SK-MEL-2 melanoma is 63.8%; in the assay on EKVX NSCLC it was 35.4%; in the assay on SN12C renal, -7.09% (active); in the assay on TK-10 renal it was 79.4%; in the assay with ACHN renal, 65.6%; with A498 renal, 64%. The figures for the growth in the assay with CCRF-CEM leukemia, in the assay on MOLT-4 leukemia and in the assay on SR leukemia were 31.1%, 12.4% and 6.61% (active), respectively.

On to `O=c1c2ccccc2oc2ccc(OCCCCCN3CCCCCC3)cc12`, for which the growth in the assay with SK-MEL-2 melanoma is 99.4%; in the assay with EKVX NSCLC it was 90.4%; in the assay with SN12C renal, 69.4%; in the assay on TK-10 renal it was 72.2%; in the assay on ACHN renal, 103%; with A498 renal, 82.7%. Also, the growth in the assay on CCRF-CEM leukemia is 82.5%; in the assay with MOLT-4 leukemia, 46.7%; in the assay with SR leukemia it was 46.9%.

On to `Nc1c(C(=O)Nc2cccc3ccccc23)sc2nc3c(cc12)COCC3`, for which the growth in the assay with SK-MEL-2 melanoma is 49.1%; in the assay on EKVX NSCLC, 85.1%; in the assay on SN12C renal it was 59.9%; with TK-10 renal it was 96.4%; in the assay with ACHN renal, 62.5%; in the assay with A498 renal it was 54.2%. Moreover, the growth was 23.6% in the assay with CCRF-CEM leukemia and 35% in the assay on MOLT-4 leukemia.

In the case of `O=c1[nH]nc(-c2ccc(Br)cc2)c2sc(NC(=S)Nc3ccc(Cl)cc3)nc12`, the growth in the assay with SK-MEL-2 melanoma was 101%; with EKVX NSCLC, 89.8%; in the assay on SN12C renal, 109%; with TK-10 renal, 123%; in the assay with ACHN renal it was 102%; in the assay on A498 renal it was 100%. Further, the growth with CCRF-CEM leukemia is 98.4%; in the assay on MOLT-4 leukemia it was 105%; in the assay on SR leukemia, 106%.
